Common to all, as to test: NCI-60 one-dose screen, 48 h (100 = growth as untreated, 0 = no growth, -100 = all killed)
What all share (conditions): 10 µM unless noted

Assay [1] deals with SR leukemia.
The test system of assay [2] is RPMI-8226 leukemia.
Assay [3] concerns OVCAR-8 ovarian.
The subject of assay [4] is OVCAR-5 ovarian.
Assay [5] has as its system OVCAR-4 ovarian.
In assay [6] the test system is SK-OV-3 ovarian.
Assay [7] has as its system IGROV1 ovarian.
Assay [8] relates to OVCAR-3 ovarian.
For assay [9], the system named is HS 578T breast.
In assay [10] the test system is NCI/ADR-RES ovarian.
For assay [11], the system named is T-47D breast.
Assay [12] relates to BT-549 breast.
Assay [13] concerns MDA-MB-435 melanoma.
Assay [14] has as its system SW-620 colon.
Assay [15] has as its system MCF7 breast.
Assay [16] deals with HCT-116 colon.
Assay [17] concerns HCC-2998 colon.
For assay [18], the system named is KM12 colon.

The panel holds about 83,000 compounds, 20% with a hit somewhere; the sample as a whole holds those more often.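 A percent growth of 40 corresponds to 60% growth inhibition; 0 means no net growth; -100 means all cells died. Active threshold: below 10.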 A number with no mark means an inactive call. Activity calls are given as the source filed them.

Take `C=C1C(=O)O[C@H]2[C@H]1CC/C(CNC(=O)/C=C/c1ccccc1)=C\CC[C@@]1(C)O[C@@H]21`: the growth was 6.13% (active) in assay [1]; -10.5% (active) in assay [2]; 5.85% (active) in assay [3]; -21.6% (active) in [4]; 38.5% in assay [5]; 109% in assay [6]. The growth in [7] was -16.9% (active); in [8], -85.1% (active); in [9], 28.6%; in assay [10], 69.1%; in assay [11] it was -12.1% (active); in assay [12], -56.8% (active). The growth is -8.54% (active) in [13]; -68.4% (active) in assay [14]; -22.2% (active) in assay [15]; -58.9% (active) in [16]; -7.49% (active) in [17]; 76.5% in assay [18].

For the molecule `CN1CCC(=C(c2ccccc2)c2ccccc2)C(c2ccccc2)C1` (centres undefined), the growth in assay [1] is 96.5%; in assay [2], 103%; in assay [3], 99.3%; in assay [4], 90%; in [5] it was 104%; in assay [6] it was 115%. Moreover, the growth in [7] is 81.7%; in [8], 113%; in assay [9], 103%; in [10], 83.4%; in assay [11], 93.7%; in assay [12] it was 97.1%. Besides, the growth in [13] was 102%; in assay [14], 92.9%; in assay [15] it was 86.7%; in assay [16] it was 71.3%; in assay [17], 88.7%; in [18] it was 97.3%.

In the case of `Cc1cc(C)c(S(=O)(=O)Oc2ccccc2[N+](=O)[O-])c(C)c1`, the growth is 15.7% in [1]; 24.2% in assay [2]; 29.8% in assay [3]; 43.4% in assay [4]; 42.9% in assay [5]; 41.2% in [6]. The growth is 30.2% in [7]; -24.1% (active) in assay [8]; -16.4% (active) in [9]; 8.3% (active) in assay [10]; 38.8% in assay [11]; 40.6% in assay [12]. The growth is -2.54% (active) in assay [13]; 8.04% (active) in assay [14]; 13.3% in [15]; 19.7% in assay [16]; 32.1% in assay [17]; 23% in assay [18].

Turning to `COc1ccc(NC(=O)c2cc(NCc3cc(O)ccc3O)ccc2O)cc1`, the growth is 39.3% in [1]; 49.5% in assay [2]; 83.3% in assay [3]; 116% in assay [4]; 91.9% in assay [5]; 86% in assay [6]. For the same molecule, the growth in assay [7] was 88.4%; in assay [8], 84.3%; in assay [9] it was 90.1%; in assay [10] it was 101%; in assay [11], 68.4%; in [12] it was 71.8%. Also, the growth in assay [13] is 99.7%; in [14] it was 100%; in assay [15], 75.6%; in [16] it was 96.9%; in assay [17], 107%; in assay [18], 88.3%.

Take `C=C(C)[C@@H]1CC[C@]2(C(=O)N[C@@H](Cc3ccccc3)C(=O)OC)CC[C@]3(C)[C@H](CC[C@@H]4[C@@]5(C)CCC(=O)C(C)(C)[C@@H]5CC[C@]43C)[C@@H]12`: the growth in assay [1] is 85.3%; in [2] it was 85.2%; in assay [3] it was 100%; in assay [4], 97.9%; in [5], 73.5%; in assay [6], 98.8%. Besides, the growth in assay [7] was 88.7%; in assay [8], 72.7%; in assay [9] it was 96.4%; in assay [10], 99.1%; in assay [11], 64.8%; in [12] it was 105%. Further, the growth in [13] was 90.6%; in assay [14], 95.4%; in assay [15], 84.6%; in assay [16], 68.4%; in assay [17] it was 98.2%; in assay [18], 75.2%.

For the molecule `O=Cc1ccc(-c2cn3ccnc3c(-c3ccc4ncn(Cc5ccccc5)c4c3)n2)cc1`, the growth in [1] is 52.5%; in assay [2], 17.5%; in assay [3], 56%; in assay [4], 102%; in assay [5], 83.1%; in assay [6], 94.9%. Also, the growth was 78.7% in assay [7]; 76.3% in assay [8]; 54.4% in assay [9]; 62.6% in [10]; 1.99% (active) in assay [11]; 66.2% in assay [12]. The growth in assay [13] was 87%; in assay [14], 95.8%; in [15], 52.2%; in [16] it was 7.44% (active); in assay [17], 105%; in assay [18], 96.3%.

On to `CN(C)c1ccc(Nc2c3ccccc3nc3cc(NC(=O)CCN4CCCC4)ccc23)cc1`, for which the growth in [1] was -19.3% (active); in [2] it was -35.5% (active); in [3], 4.51% (active); in assay [4], 11.5%; in assay [5], -17.9% (active); in assay [6], 16.6%. In addition, the growth in assay [7] is 1.29% (active); in assay [8], -38.6% (active); in assay [9] it was 19.8%; in assay [10], 58.3%; in assay [11], 12.1%; in [12], 23.6%. The growth was -94.4% (active) in [13]; -33.3% (active) in assay [14]; -21.8% (active) in [15]; -56.2% (active) in assay [16]; -83.3% (active) in assay [17]; -34.8% (active) in assay [18].

For the molecule `C=CCN1C(=O)/C(=C/C(=O)OC)S/C1=N\NC(=O)c1cc2ccc1/C=C\c1ccc(cc1)/C=C\2`, the growth in assay [1] is 1.79% (active); in assay [2], -9.36% (active); in [3], 88.2%; in assay [4], 96.1%; in assay [5], 97.1%; in assay [6] it was 140%. Besides, the growth is 89.2% in assay [7]; 86.4% in [8]; 93.6% in assay [9]; 89.5% in [10]; 62.8% in assay [11]; 61.7% in [12]. The growth in assay [13] is 100%; in assay [14], 44.5%; in assay [15], 51.5%; in assay [16], 54%; in assay [17] it was 108%; in assay [18], 81.6%.

Values taken from PubChem BioAssay (NCI).
